Measured values reported in ChEMBL document CHEMBL1961873, “Compounds: GSK PKIS; Assays: Nanosyn kinase panel” (2012).

Legend:
[1] = target: Sphingosine kinase 1 (Homo sapiens) (UniProt Q9NYA1); details: at 1 µM;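 further: mean SPHK1 inhibition value reported from the GSK PKIS kinase panel screen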
[2] = target: T1, Sphingosine kinase 2 (Homo sapiens) (UniProt Q9NRA0); details: at 0.1 µM
T1 sequence (whole entry): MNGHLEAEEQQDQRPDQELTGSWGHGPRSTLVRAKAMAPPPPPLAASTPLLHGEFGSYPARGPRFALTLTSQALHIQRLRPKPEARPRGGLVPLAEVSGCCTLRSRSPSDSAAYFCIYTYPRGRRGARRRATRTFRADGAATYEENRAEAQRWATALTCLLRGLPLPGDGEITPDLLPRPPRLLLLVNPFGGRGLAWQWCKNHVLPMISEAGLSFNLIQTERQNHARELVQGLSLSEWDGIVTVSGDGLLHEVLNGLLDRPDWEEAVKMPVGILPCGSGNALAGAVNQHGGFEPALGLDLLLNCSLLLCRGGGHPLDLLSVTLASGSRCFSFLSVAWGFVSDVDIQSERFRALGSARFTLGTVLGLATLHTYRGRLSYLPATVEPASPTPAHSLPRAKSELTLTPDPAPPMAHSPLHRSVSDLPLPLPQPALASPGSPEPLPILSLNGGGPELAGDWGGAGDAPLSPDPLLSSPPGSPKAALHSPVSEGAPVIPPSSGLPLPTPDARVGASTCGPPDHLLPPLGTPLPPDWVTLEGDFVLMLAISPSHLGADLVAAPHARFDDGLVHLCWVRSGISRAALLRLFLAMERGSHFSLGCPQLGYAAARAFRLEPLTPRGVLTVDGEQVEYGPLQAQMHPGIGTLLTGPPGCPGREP

[3] = target: T1, Sphingosine kinase 2 (Homo sapiens); details: at 1 µM
[4] = target: Casein kinase II subunit alpha (Homo sapiens) (UniProt P68400); details: at 0.1 µM
Sequence of Casein kinase II subunit alpha (Homo sapiens) (P68400 whole entry, looked up): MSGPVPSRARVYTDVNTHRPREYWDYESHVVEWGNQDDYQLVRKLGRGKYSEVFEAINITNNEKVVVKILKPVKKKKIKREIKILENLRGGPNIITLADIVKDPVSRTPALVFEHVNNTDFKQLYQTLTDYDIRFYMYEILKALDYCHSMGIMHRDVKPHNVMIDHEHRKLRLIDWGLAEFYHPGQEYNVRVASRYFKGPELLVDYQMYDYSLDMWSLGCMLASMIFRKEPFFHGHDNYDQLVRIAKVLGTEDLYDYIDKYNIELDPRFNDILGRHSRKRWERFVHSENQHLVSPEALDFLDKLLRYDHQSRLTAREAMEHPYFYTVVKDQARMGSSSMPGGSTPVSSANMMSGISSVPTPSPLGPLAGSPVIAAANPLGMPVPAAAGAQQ

[5] = target: Casein kinase II subunit alpha (Homo sapiens) (UniProt P68400); details: at 1 µM
[6] = target: T2, Inhibitor of nuclear factor kappa-B kinase subunit alpha (Homo sapiens) (UniProt O15111); details: at 0.1 µM
T2 sequence (whole entry): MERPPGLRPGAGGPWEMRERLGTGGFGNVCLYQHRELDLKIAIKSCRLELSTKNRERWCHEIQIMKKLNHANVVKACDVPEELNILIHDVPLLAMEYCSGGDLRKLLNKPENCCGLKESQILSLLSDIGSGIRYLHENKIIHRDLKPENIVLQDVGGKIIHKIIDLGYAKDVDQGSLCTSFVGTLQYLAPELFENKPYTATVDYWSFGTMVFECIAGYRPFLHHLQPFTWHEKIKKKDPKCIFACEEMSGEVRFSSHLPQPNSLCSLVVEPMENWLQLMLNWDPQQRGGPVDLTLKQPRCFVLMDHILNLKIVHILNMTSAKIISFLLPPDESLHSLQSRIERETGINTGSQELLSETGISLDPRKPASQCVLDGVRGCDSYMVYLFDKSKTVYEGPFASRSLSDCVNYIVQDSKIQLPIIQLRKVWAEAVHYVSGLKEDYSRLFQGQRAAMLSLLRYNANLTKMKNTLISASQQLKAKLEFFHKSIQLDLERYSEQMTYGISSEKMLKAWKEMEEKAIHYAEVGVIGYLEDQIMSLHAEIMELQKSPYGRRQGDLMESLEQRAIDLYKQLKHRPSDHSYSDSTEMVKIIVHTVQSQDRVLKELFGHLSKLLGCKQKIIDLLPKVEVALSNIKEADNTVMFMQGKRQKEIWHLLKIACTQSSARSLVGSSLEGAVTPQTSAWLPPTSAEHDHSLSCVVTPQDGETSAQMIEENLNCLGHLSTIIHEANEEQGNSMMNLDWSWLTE

[7] = target: T2, Inhibitor of nuclear factor kappa-B kinase subunit alpha (Homo sapiens); details: at 1 µM
[8] = target: T3, Inhibitor of nuclear factor kappa-B kinase subunit beta (Homo sapiens) (UniProt O14920); details: at 0.1 µM
T3 sequence (whole entry): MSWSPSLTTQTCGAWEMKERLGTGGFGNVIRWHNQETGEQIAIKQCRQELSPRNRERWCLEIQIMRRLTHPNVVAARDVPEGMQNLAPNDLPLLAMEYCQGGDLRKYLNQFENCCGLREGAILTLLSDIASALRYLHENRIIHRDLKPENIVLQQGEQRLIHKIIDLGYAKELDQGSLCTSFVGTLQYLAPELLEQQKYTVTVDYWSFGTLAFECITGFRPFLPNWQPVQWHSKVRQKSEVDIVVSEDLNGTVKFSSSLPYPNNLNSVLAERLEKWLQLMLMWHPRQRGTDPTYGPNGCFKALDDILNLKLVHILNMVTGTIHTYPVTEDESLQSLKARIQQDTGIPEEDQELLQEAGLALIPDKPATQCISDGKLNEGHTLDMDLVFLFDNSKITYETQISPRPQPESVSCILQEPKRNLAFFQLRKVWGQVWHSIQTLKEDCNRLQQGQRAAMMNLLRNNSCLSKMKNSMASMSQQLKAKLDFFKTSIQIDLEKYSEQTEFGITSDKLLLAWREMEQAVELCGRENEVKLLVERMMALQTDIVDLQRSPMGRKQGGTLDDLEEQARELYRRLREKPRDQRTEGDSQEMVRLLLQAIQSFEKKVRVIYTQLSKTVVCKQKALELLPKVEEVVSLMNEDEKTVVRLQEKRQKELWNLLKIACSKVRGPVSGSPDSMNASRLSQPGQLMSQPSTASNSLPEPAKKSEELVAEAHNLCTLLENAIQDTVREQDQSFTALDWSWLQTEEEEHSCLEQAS

[9] = target: T3, Inhibitor of nuclear factor kappa-B kinase subunit beta (Homo sapiens); details: at 1 µM
[10] = target: T4, Inhibitor of nuclear factor kappa-B kinase subunit epsilon (Homo sapiens) (UniProt Q14164); details: at 0.1 µM;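 further: mean inhibition of IKKε reported, from the GSK PKIS dataset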
T4 sequence (whole entry): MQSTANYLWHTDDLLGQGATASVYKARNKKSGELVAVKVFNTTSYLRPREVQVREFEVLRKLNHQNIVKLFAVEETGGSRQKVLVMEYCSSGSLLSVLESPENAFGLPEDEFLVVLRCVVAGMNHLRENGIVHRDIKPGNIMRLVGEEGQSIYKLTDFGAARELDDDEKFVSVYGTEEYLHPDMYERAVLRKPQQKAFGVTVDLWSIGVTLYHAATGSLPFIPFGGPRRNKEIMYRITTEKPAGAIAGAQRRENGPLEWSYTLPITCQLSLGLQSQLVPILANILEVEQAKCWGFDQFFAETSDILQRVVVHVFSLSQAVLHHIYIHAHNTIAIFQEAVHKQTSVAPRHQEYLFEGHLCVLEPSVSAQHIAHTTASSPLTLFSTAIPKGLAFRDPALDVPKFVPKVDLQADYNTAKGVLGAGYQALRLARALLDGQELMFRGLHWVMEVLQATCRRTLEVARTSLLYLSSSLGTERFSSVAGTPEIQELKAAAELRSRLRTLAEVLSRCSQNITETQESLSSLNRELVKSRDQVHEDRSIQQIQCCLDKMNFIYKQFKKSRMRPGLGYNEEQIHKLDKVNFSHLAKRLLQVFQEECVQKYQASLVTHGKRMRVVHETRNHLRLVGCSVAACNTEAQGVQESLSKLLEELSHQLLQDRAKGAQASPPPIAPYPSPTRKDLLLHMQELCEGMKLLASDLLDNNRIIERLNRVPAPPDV

Sequence of Sphingosine kinase 1 (Homo sapiens) (Q9NYA1 whole entry): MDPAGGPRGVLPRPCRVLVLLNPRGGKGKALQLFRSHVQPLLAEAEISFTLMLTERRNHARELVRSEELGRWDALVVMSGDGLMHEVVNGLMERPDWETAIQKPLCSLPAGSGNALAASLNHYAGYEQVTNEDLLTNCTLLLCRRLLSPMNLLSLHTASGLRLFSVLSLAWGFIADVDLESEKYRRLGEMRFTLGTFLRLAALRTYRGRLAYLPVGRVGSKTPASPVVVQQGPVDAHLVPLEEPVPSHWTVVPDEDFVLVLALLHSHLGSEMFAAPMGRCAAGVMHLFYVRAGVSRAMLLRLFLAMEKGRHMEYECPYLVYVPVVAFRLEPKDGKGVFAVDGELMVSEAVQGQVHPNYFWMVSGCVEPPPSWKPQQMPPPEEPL

CC(C)(CO)CNC(=O)c1ccc2c(c1)/C(=N/Nc1ccc(S(N)(=O)=O)cc1)C(=O)N2
inhibition [1]: 0.62% | inhibition [2]: 0.34% | inhibition [3]: 0.16% | inhibition [4]: 2.49% | inhibition [5]: 23.5% | inhibition [6]: 4.85% | inhibition [7]: 3.43% | inhibition [8]: 3.25% | inhibition [9]: 0.5% | inhibition [10]: 14.3%

COc1ccc(-c2cc(-c3c[nH]nc3-c3ccccn3)ccn2)cc1
inhibition [1]: 0.76% | inhibition [2]: -1.45% | inhibition [3]: -1.01% | inhibition [4]: 5.84% | inhibition [5]: 8.65% | inhibition [6]: -3.06% | inhibition [7]: 10.5% | inhibition [8]: 7.11% | inhibition [9]: 8.08% | inhibition [10]: 7.81%

[O-][S+]1CCN(Cc2ccc(-c3ccc4ncnc(Nc5ccc(OCc6cccc(F)c6)c(Cl)c5)c4c3)o2)CC1
inhibition [1]: 1.32% | inhibition [2]: 4.71% | inhibition [3]: 0.73% | inhibition [4]: 12.8% | inhibition [5]: 4.15% | inhibition [6]: 8.15% | inhibition [7]: 9.46% | inhibition [8]: 9.09% | inhibition [9]: 7.58% | inhibition [10]: 11.3%

COc1cc(Nc2nccc(Nc3ccc4c(C)n[nH]c4c3)n2)cc(OC)c1OC
inhibition [1]: 1.98% | inhibition [2]: -1.28% | inhibition [3]: 0.88% | inhibition [4]: 0.37% | inhibition [5]: 0.29% | inhibition [6]: 2.2% | inhibition [7]: -0.92% | inhibition [8]: 3.27% | inhibition [9]: 17% | inhibition [10]: 0.88%

CN(C)CCOc1ccc(-c2nc(-c3ccncc3)c(-c3ccc4c(c3)CC/C4=N\O)[nH]2)cc1
inhibition [1]: -0.62% | inhibition [2]: -0.49% | inhibition [3]: -0.4% | inhibition [4]: 3.04% | inhibition [5]: 7.33% | inhibition [6]: 6.61% | inhibition [7]: 7.1% | inhibition [8]: 0.93% | inhibition [9]: 0.86% | inhibition [10]: 9.22%

COc1ccc2c(-c3ccnc(Nc4cccc(OC(F)(F)F)c4)n3)cnn2n1
inhibition [1]: -1.74% | inhibition [2]: 1.81% | inhibition [3]: -2.35% | inhibition [4]: 4% | inhibition [5]: 20% | inhibition [6]: 4.59% | inhibition [7]: 7.22% | inhibition [8]: 3.15% | inhibition [9]: 6.88% | inhibition [10]: 9.38%

CC(=O)Nc1cccc(C#Cc2cncnc2Nc2ccc(OCc3cccc(F)c3)c(Cl)c2)c1
inhibition [1]: -1.15% | inhibition [2]: -0.41% | inhibition [3]: -2.47% | inhibition [4]: -0.51% | inhibition [5]: -4.66% | inhibition [6]: 3.13% | inhibition [7]: -2.41% | inhibition [8]: 2.6% | inhibition [9]: -1.07% | inhibition [10]: 0.8%

Cc1cccc2c1NC(=O)/C2=N\Nc1ccc(S(N)(=O)=O)cc1
inhibition [1]: 1.88% | inhibition [2]: -0.11% | inhibition [3]: 0.27% | inhibition [4]: -0.53% | inhibition [5]: 0.34% | inhibition [6]: 2.87% | inhibition [7]: 0.58% | inhibition [8]: 2.93% | inhibition [9]: 3.79% | inhibition [10]: 3.32%

CC(=O)NCc1cccc(C#Cc2cncnc2Nc2ccc(OCc3cccc(F)c3)c(Cl)c2)c1
inhibition [1]: -1.56% | inhibition [2]: -0.13% | inhibition [3]: -2.39% | inhibition [4]: -0.56% | inhibition [5]: 1.55% | inhibition [6]: -0.42% | inhibition [7]: 3.17% | inhibition [8]: -1.42% | inhibition [9]: 1.29% | inhibition [10]: 0.37%

O=S(=O)(CCNCc1ccc(-c2ccc3ncnc(Nc4ccc(OCc5cccc(F)c5)c(Cl)c4)c3c2)o1)c1ccccc1
inhibition [1]: -5.05% | inhibition [2]: -0.55% | inhibition [3]: 0.69% | inhibition [4]: 10.6% | inhibition [5]: 5.49% | inhibition [6]: 2.96% | inhibition [7]: -0.88% | inhibition [8]: 6.77% | inhibition [9]: 7.07% | inhibition [10]: 12%

COc1cc2c(cc1Nc1nc(Nc3ccsc3C(N)=O)c3cc[nH]c3n1)N(C(=O)CN(C)C)CCC2(C)C
inhibition [1]: 1.56% | inhibition [2]: -0.3% | inhibition [3]: -2.8% | inhibition [4]: 39.4% | inhibition [5]: 75.3% | inhibition [6]: 5.27% | inhibition [7]: 0.27% | inhibition [8]: 8.68% | inhibition [9]: 6.07% | inhibition [10]: 10.8%

c1ccc(-c2nc3n(c2-c2ccc4c(c2)OCO4)CCC3)nc1
inhibition [1]: 0.44% | inhibition [2]: -0.36% | inhibition [3]: 0% | inhibition [4]: 0.8% | inhibition [5]: 1.12% | inhibition [6]: 0.69% | inhibition [7]: -5.83% | inhibition [8]: 3.06% | inhibition [9]: -0.72% | inhibition [10]: 1.33%

CCn1cc(-c2ccnc3[nH]ccc23)c(-c2cccc(NC(=O)Nc3ccc(OCc4ccccc4)cc3)c2)n1
inhibition [1]: -4.04% | inhibition [2]: -0.83% | inhibition [3]: -0.59% | inhibition [4]: 9.36% | inhibition [5]: -1.27% | inhibition [6]: 1.99% | inhibition [7]: -6.8% | inhibition [8]: 4.3% | inhibition [9]: 5.23% | inhibition [10]: -4.18%

c1cc(-c2cnn3nc(N4CCOCC4)ccc23)nc(NC2CC2)n1
inhibition [1]: 0.41% | inhibition [2]: 0% | inhibition [3]: 1.66% | inhibition [4]: 1.46% | inhibition [5]: 7.14% | inhibition [6]: 6.71% | inhibition [7]: 15.7% | inhibition [8]: 3.81% | inhibition [9]: 5.82% | inhibition [10]: 2.67%

Fc1ccc(-c2nn3ncccc3c2-c2ccnc(Nc3ccc4c(c3)OCCO4)n2)cc1
inhibition [1]: 0.16% | inhibition [2]: 0% | inhibition [3]: 0.35% | inhibition [4]: 2.03% | inhibition [5]: 0.07% | inhibition [6]: 9.88% | inhibition [7]: 7.87% | inhibition [8]: 5.46% | inhibition [9]: 4.62% | inhibition [10]: 5.66%

COc1ccc(-c2nn3ncccc3c2-c2ccnc(Nc3ccc4c(c3)OCCO4)n2)cc1
inhibition [1]: -0.22% | inhibition [2]: -0.07% | inhibition [3]: 0.39% | inhibition [4]: 7.89% | inhibition [5]: 3.92% | inhibition [6]: 6.88% | inhibition [7]: 1.71% | inhibition [8]: 3.03% | inhibition [9]: 1.7% | inhibition [10]: 1.54%

COC(=O)Nc1nc2ccc(Oc3ccc(NC(=O)Nc4cccc(Cl)c4)cc3)cc2[nH]1
inhibition [1]: -0.57% | inhibition [2]: 0% | inhibition [3]: 0% | inhibition [4]: 4.68% | inhibition [5]: 1.84% | inhibition [6]: -0.79% | inhibition [7]: 6.02% | inhibition [8]: -0.04% | inhibition [9]: 1.06% | inhibition [10]: 4.59%
